Measurements: the supplement of paper PMC10338343
± gives the standard deviation.

Each sequence was assayed on MILI (PIWIL2) piRISC loaded with L1MC piRNA (26 nt) (assay: pre-steady-state target cleavage rate (min^-1); guide: L1MC piRNA 5'p-UAACUAAAUACUAUGCAAGCUGUAGG; MIWI and MILI are mouse PIWI proteins and EfPiwi is from a freshwater sponge; tags in brackets are library labels; higher = faster piRNA-guided slicing of the target). Conditions: auxiliary factor: 500 nM mouse GTSF1.
Experimental: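 Cleave-'n-Seq: a library of target RNAs (target site embedded in constant flanks, ACAGCATTCCGCGTTAGTGATATCCG... 5' flank; DNA-blocked outside the site) at 0.1 nM was incubated with 1 nM active mouse MILI or MIWI piRISC (synthetic 5'-monophosphorylated piRNA guide) with or without 500 nM mouse GTSF1 at 33 °C for 1 min to 16 h. Uncleaved targets were sequenced and normalised to non-target controls, and the pooled three trials were fitted to a burst-and-steady-state model to give the pre-steady-state cleavage rate (min^-1; k3 is constrained to at most 1e-4). Sequence is the target site only; target names encode pairing extent (gX:gY) and contiguous / 1-mismatch / 2-mismatch / bulge geometry. Fits with R² ≤ 0 are excluded.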

| Sequence | pre-steady-state target cleavage rate |
| --- | --- |
| UCCUGGUACAGCUUGCUUACUAUUUAGUUA | 0.0679 ± 0.012 |
| UCCUGCUACAGCUUGCAUGGUAUUUAGUUA | 0.334 ± 0.018 |
| UCCUGGUACAGCUUGCAUAGUAUUUAGUGUA | 0.143 ± 0.021 |
| UCCUCCUACAGCUUCCAUAGUUUUUAGUUA | 0.0195 ± 0.0081 |
| UCCUGGUACUGCUUGCAUACUAUUUAGUUA | 0.0502 ± 0.015 |
| UCCUCCUACAGCUUGCAUAGUAUUUAGUUG [g2:g26:cont:t1G] | 0.158 ± 0.016 |
| UCCUGCUACAGCUUGCAUUGUAUUUAGUAA | 0.176 ± 0.018 |
| UCCUGGAAGUGCUUGCAUAGUAUUUAGUUA | 0.127 ± 0.013 |
| UCCUCCUACAGCAUUGCAUAGUAUUUAGUUA | 0.228 ± 0.014 |
| UCCUGGAUGUGCUAGCAUUGUAUUUAGUUA | 0.0146 ± 0.0031 |
| UCCUGCUACAGCUUGCAUAGUAAUUAGUUA | 0.271 ± 0.028 |
| UCCUGGAUGAGCUUCCAAAGUAUUUAGUUA | 0.0331 ± 0.0072 |
| UCCUGGAAGAGCUUGCAUAGUUUUUAGUUA | 0.0486 ± 0.011 |
| UCCUCCAUCAGCUUGCAUAGUAUUUAGUAA | 0.165 ± 0.024 |
| UCCUGGAUGAGCUGGCAUAGUAUUUAGUUA | 0.185 ± 0.016 |
| UCCUGGAUGUCCUGCAUAGUAUUUAGUUA | 0.094 ± 0.013 |
| UCCUGGAUGUCGUUGCAUAGUCUUUAGUUA | 0.0286 ± 0.0084 |
| UCCUGGAUGUCGUUGCAUAGUAUAAUGUUA | 0.0201 ± 0.011 |
| UCCUGGGACAGCUUGCAUAGUAUUUAGUUA | 0.231 ± 0.024 |
| UCCUGGAUGUGCUUGCAUAGUAUUUAGUCUA | 0.0182 ± 0.006 |
| UCCUGGAUCAGCUUCGUUAGUAUUUAGUUA | 0.0434 ± 0.0096 |

Same assay, conditions: auxiliary factor: none (no GTSF1)

| Sequence | pre-steady-state target cleavage rate |
| --- | --- |
| UCCUGGUACAGCUUGCUUACUAUUUAGUUA | 0.00375 ± 0.0027 |
| UCCUGCUACAGCUUGCAUGGUAUUUAGUUA | 0.0121 ± 0.0029 |
| UCCUGGUACAGCUUGCAUAGUAUUUAGUGUA | 0.00896 ± 0.0033 |
| UCCUGGUACUGCUUGCAUACUAUUUAGUUA | 0.00418 ± 0.0039 |
| UCCUCCUACAGCUUGCAUAGUAUUUAGUUG [g2:g26:cont:t1G] | 0.0087 ± 0.0025 |
| UCCUGCUACAGCUUGCAUUGUAUUUAGUAA | 0.00356 ± 0.002 |
| UCCUGGAAGUGCUUGCAUAGUAUUUAGUUA | 0.00836 ± 0.0022 |
| UCCUCCUACAGCAUUGCAUAGUAUUUAGUUA | 0.00746 ± 0.0025 |
| UCCUGGAUGUGCUAGCAUUGUAUUUAGUUA | 0.00365 ± 0.0026 |
| UCCUGCUACAGCUUGCAUAGUAAUUAGUUA | 0.00539 ± 0.0023 |
| UCCUGGAUGAGCUUCCAAAGUAUUUAGUUA | 0.00379 ± 0.0027 |
| UCCUGGAAGAGCUUGCAUAGUUUUUAGUUA | 0.004 ± 0.0023 |
| UCCUCCAUCAGCUUGCAUAGUAUUUAGUAA | 0.00315 ± 0.0022 |
| UCCUGGAUGAGCUGGCAUAGUAUUUAGUUA | 0.0101 ± 0.0034 |
| UCCUGGAUGUCCUGCAUAGUAUUUAGUUA | 0.00628 ± 0.0019 |
| UCCUGGAUGUCGUUGCAUAGUCUUUAGUUA | 0.00414 ± 0.0025 |
| UCCUGGGACAGCUUGCAUAGUAUUUAGUUA | 0.0138 ± 0.0034 |
| UCCUGGAUCAGCUUCGUUAGUAUUUAGUUA | 0.00279 ± 0.0024 |
